The results in this text go back to PubChem BioAssay.

The source made the active and inactive calls.

Experiment [1] relates to PRMT1 (protein arginine N-methyltransferase 1). Briefly: PRMT1 binders on small-molecule microarrays, primary screen, biochemical, small-molecule microarray, 635 nm fluorescence (AID 1088).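 Also: binding of Prmt1 protein to compounds spotted on small-molecule microarray slides.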 To be noted: small-molecule microarray binding, higher = more signal.
Experiment [2] in a line: yeast growth modulation, basal conditions, primary screen, YJM789 clinical isolate, OD600, 24 h (AID 1089).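 Also: growth of clinical yeast isolate S. cerevisiae YJM 789 seeded 1000 cells per well; test concentration not given here.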 To be noted: S. cerevisiae YJM789 growth, higher = more signal, called active from +8 up or from −8 down.
Experiment [3] can be described thus: fission yeast growth modulation, primary screen, strain 972, OD600, 24 h, no modulator (AID 1090).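 Also: basal condition with compound alone and no growth modifier present; test concentration not given here.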 To be noted: S. pombe 972 growth, higher = more signal, called active from +8 up or from −8 down.
Experiment [4] is described as follows: S. cerevisiae growth modulation with rapamycin, primary screen, strain BY4716, OD600, 96 h (AID 1091). Also: test concentration not given here. The settings on record: higher = more signal, called active from +8 up or from −8 down.
For experiment [5], the target named is Torsin-1A-interacting protein 2 (Homo sapiens) (UniProt Q8NFQ8). Briefly: LULL1 binders on small-molecule microarray, primary screen, cell lysate, human LULL1 lysate, 635/667 nm fluorescence (AID 1092).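 Also: probe is lysate of COS7 cells overexpressing human LULL1; score merges per-feature 667 nm fluorescence with signal-to-noise.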 The settings on record: hLULL1 lysate binding, 635 nm fluorescence, higher = more signal.
Sequence of Torsin-1A-interacting protein 2 (Homo sapiens) (Q8NFQ8 whole entry, looked up): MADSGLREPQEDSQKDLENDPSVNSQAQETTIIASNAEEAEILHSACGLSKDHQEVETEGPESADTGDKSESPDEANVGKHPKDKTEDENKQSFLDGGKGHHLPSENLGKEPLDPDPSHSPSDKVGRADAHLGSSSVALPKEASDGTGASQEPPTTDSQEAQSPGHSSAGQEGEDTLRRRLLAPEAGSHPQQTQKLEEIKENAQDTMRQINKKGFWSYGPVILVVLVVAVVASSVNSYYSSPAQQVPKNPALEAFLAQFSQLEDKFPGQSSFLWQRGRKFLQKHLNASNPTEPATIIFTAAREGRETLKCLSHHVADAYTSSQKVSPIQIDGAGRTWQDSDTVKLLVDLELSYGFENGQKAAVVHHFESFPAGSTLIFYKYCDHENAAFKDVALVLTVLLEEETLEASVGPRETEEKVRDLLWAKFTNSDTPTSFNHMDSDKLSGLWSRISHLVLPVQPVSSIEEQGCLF
Experiment [6] can be described thus: E. coli growth modulation, two-sided OD650, primary screen, E. coli filamentation project, strain DRC41, 24 h (AID 1093).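 Also: MC1000 strain lacking acrAB efflux and sulA so SOS filamentation is blocked; test concentration not given here.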 The settings on record: OD650, 24 h, higher = more signal, called active from +8 up or from −8 down.
Experiment [7] is described as follows: small-molecule microarray binders of probe aLefty2, primary screen, biochemical, biotinylated probe, 635/667 nm fluorescence (AID 1094).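 Also: score merges spot fluorescence near 667 nm with spot signal-to-noise ratio.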 To be noted: higher = more signal.
Experiment [8] deals with Noggin (protein binding on small-molecule microarray). Briefly: Noggin binders on small-molecule microarray, primary screen, biochemical, 635/667 nm fluorescence (AID 1095).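 Also: score merges 667 nm feature fluorescence with signal to noise over triplicate slides.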 The settings on record: 635 nm fluorescence, higher = more signal.
The target of experiment [9] is Neurogenic locus notch homolog protein 3 (Homo sapiens) (UniProt Q9UM47). Briefly: NOTCH3 binders on small-molecule microarray, primary screen, biochemical, 635/667 nm fluorescence (AID 1096). To be noted: NOTCH3 binding, 635 nm fluorescence, higher = more signal.
Sequence of Neurogenic locus notch homolog protein 3 (Homo sapiens) (Q9UM47 whole entry, looked up): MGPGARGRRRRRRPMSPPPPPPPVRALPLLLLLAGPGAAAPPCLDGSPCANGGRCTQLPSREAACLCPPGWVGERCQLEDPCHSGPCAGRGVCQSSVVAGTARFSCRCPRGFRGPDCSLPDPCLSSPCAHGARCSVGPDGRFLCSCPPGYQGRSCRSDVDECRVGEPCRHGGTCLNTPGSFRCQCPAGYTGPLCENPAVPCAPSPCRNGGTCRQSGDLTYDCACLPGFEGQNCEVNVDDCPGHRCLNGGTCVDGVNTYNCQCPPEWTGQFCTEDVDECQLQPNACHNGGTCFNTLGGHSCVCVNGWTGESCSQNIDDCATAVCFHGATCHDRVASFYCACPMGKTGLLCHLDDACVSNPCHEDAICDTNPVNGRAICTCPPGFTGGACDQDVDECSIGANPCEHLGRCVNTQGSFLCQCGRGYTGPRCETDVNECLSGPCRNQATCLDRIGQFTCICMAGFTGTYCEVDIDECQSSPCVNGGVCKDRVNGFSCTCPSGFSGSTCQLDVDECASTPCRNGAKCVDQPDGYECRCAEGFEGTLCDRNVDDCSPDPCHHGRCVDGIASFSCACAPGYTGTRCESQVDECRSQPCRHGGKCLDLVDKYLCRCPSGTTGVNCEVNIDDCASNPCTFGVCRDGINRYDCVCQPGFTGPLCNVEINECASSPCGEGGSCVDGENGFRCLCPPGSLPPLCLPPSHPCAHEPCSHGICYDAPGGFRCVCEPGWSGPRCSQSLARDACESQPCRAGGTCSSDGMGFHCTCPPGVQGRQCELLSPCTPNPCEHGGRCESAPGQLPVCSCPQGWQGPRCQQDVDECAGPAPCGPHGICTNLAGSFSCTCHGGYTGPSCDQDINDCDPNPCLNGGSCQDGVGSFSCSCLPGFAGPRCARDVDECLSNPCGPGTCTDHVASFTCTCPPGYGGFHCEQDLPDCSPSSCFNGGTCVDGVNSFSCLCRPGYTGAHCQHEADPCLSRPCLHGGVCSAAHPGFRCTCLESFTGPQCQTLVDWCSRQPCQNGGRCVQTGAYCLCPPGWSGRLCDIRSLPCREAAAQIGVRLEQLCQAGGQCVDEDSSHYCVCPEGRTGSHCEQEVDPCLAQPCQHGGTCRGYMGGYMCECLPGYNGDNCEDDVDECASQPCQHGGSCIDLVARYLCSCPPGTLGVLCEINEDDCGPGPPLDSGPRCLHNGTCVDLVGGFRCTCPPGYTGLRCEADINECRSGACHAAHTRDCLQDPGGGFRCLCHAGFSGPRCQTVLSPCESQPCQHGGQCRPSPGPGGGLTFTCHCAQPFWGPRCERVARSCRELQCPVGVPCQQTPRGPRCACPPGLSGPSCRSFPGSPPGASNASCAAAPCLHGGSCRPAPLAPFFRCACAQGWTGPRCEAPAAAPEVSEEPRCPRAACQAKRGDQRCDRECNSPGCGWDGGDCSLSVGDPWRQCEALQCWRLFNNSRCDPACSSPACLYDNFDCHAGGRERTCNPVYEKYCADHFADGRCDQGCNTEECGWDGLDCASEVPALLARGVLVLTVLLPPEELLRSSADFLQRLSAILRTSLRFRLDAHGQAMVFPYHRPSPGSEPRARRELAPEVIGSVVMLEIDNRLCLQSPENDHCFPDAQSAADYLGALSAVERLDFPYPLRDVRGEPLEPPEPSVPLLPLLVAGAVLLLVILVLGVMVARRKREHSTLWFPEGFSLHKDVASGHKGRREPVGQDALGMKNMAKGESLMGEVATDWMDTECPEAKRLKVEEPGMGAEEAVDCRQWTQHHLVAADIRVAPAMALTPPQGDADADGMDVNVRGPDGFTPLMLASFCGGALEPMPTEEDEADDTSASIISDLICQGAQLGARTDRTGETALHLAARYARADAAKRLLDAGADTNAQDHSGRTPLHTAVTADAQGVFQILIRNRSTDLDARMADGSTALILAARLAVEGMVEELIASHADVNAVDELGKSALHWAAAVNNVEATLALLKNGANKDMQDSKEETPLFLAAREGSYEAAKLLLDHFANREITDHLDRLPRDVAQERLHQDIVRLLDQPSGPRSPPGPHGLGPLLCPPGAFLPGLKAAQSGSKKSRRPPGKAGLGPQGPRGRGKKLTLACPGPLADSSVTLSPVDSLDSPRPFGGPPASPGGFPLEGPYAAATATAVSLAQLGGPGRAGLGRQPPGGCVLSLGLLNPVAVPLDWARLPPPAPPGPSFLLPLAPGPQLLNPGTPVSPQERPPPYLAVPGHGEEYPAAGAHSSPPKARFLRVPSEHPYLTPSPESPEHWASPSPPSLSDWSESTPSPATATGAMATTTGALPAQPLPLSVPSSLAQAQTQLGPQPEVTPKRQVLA
Experiment [10] can be described thus: small-molecule microarray binders of probe aEGFR, primary screen, biochemical, biotinylated probe, 635/667 nm fluorescence (AID 1097).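 Also: probe is a biotinylated anti-EGFR antibody binding compounds printed on slides; score combines fluorescence near 667 nm and signal to noise of each spot.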 The settings on record: higher = more signal.

As to `C=CCC(OC(C)=O)[C@@H]1[C@@H](N(Cc2cc3ccccc3o2)C(=O)c2cccc3ccccc23)c2cc(OCCCO)ccc2N1C(=O)c1ccc2ccccc2n1` (stereo not given in full), the composite z-score in experiment [1] was 0.109; in experiment [5], 0.588; in experiment [7] it was -0.0285; in experiment [8], 0.728; in experiment [9] it was -0.127; in experiment [10] it was -0.182. For the same compound, the z-score was 0.472 (inactive) in [2], -0.8 (inactive) in [3], 0.12 (inactive) in experiment [4] and 1.06 (inactive) in experiment [6].
Take `C=C(C)[C@@H]1CC=C(C(O)C2C=CC3C(=O)N(c4ccccc4)C(=O)C3N2Nc2ccc([N+](=O)[O-])cc2)CC1` (stereo not given in full): the composite z-score in [1] was 1.55; in experiment [5], 3.57; in experiment [7], -0.0357; in experiment [8], 0.939; in [9], 1.05; in [10] it was -0.0435. The z-score in experiment [2] was -0.0158 (inactive); in experiment [3], 0.348 (inactive); in experiment [4], 3.6 (inactive); in experiment [6], -1.96 (inactive).
With `O=C(NCc1ccccc1)[C@@H]1c2ccccc2C(=O)N(Cc2cc(C(F)(F)F)cc(C(F)(F)F)c2)[C@H]1c1ccc(CO)cc1`, the composite z-score is 1.53 in experiment [1]; 2.55 in [5]; -0.0512 in [7]; 1.37 in [8]; 1.12 in [9]; 0.0453 in [10]. Moreover, the z-score is 0.744 (inactive) in [2], -0.077 (inactive) in experiment [3], 0.296 (inactive) in experiment [4] and -1 (inactive) in experiment [6].
Take `CCCCCC1=C2CNC(Cc3ccccc3)(C(=O)OC)C=C2C(C)C1=O` (stereo not given): the composite z-score in experiment [1] was -0.488; in experiment [5] it was 2.5; in experiment [7] it was 0.226; in [8] it was -1.49; in experiment [9] it was -0.638; in experiment [10], -0.0632. For the same compound, the z-score in experiment [2] is 0.194 (inactive); in experiment [3], -0.331 (inactive); in experiment [4] it was 1.2 (inactive); in experiment [6], -0.791 (inactive).
`CN(C)CCCNC(=O)[C@@]1(Cc2ccccc2I)c2ccccc2C(=O)N(C2CCCCC2)[C@H]1c1ccc(CO)cc1`: the composite z-score in experiment [1] was 1.55; in experiment [5], 2.34; in experiment [7], 0.446; in experiment [8], 0.27; in experiment [9] it was 0.953; in [10] it was 0.123. The z-score was 0.273 (inactive) in experiment [2], -19.5 (active) in experiment [3], -2.99 (inactive) in [4] and 0.0304 (inactive) in experiment [6].
Turning to `O=C1c2ccccc2[C@@]2(Cc3ccccc3N(Cc3ccccc3)C2=O)[C@H](c2ccc(CO)cc2)N1Cc1ccccc1Cl`, the composite z-score in [1] was 0.11; in experiment [5] it was -0.394; in experiment [7], -0.0812; in experiment [8], -0.109; in [9] it was -0.149; in experiment [10], -0.146. The z-score in experiment [2] was -0.251 (inactive); in [3] it was -0.602 (inactive); in experiment [4] it was -2.35 (inactive); in experiment [6], -0.499 (inactive).
Turning to `COC(=O)[C@@]1(Cc2ccc(F)cc2)[C@H]2c3cc(C(=O)N4CCCC4)n(Cc4ccccn4)c3C[C@H]2CN1C(=O)c1ccccc1`, the composite z-score in experiment [1] is 0.159; in [5] it was 3.32; in [7], 0.361; in experiment [8], -0.108; in experiment [9] it was 0.841; in experiment [10], 0.33. For the same compound, the z-score in experiment [2] is 0.269 (inactive); in experiment [3] it was -0.289 (inactive); in [4], 0.856 (inactive); in [6], -1.76 (inactive).
With `COC(=O)[C@@]1(Cc2ccc(OC)cc2)[C@H]2c3cc(C(=O)N4CCCC4)n(Cc4ccc(Cl)c(C(F)(F)F)c4)c3C[C@H]2CN1C(=O)c1ccccc1`, the composite z-score is 1 in [1]; 3.59 in experiment [5]; 0.711 in experiment [7]; -0.109 in experiment [8]; 1.03 in experiment [9]; 0.0788 in [10]. The z-score in experiment [2] is -1.21 (inactive); in experiment [3], 1.37 (inactive); in [4], 0.509 (inactive); in [6] it was -0.304 (inactive).
Regarding `O=C1O[C@H](c2ccccc2)[C@H](c2ccccc2)N2[C@H]1[C@@H](C(=O)N1CCN(c3ncccn3)CC1)[C@]1(C(=O)Nc3ccc(C#CCCO)cc31)[C@H]2c1ccc(O)cc1`, the composite z-score was 0.738 in experiment [1]; 2.92 in [5]; -0.0784 in [7]; 0.283 in [8]; 0.504 in experiment [9]; -0.004 in experiment [10]. The z-score is 0.515 (inactive) in experiment [2], -0.443 (inactive) in experiment [3], 1.18 (inactive) in experiment [4] and -0.778 (inactive) in experiment [6].
As for `COC(=O)[C@H](Cc1ccccc1)N1CC2=CCCC=C[C@@H]2[C@H]1[C@H](O)Cc1ccccc1`, the composite z-score in experiment [1] was 0.438; in experiment [5], 0.626; in [7], -0.0632; in experiment [8], 1.15; in experiment [9], 0.215; in experiment [10], -0.111. Besides, the z-score was -1.09 (inactive) in experiment [2], -2.01 (inactive) in [3], -0.172 (inactive) in experiment [4] and -0.496 (inactive) in experiment [6].
Turning to `C=CCOC(=O)[C@H]1[C@@H]2C(=O)O[C@@H](c3ccccc3)[C@@H](c3ccccc3)N2[C@@H](c2ccc(OCCOC(=O)[C@@H]3C[C@@H]4C(=O)N[C@@H](CCCCNC(C)=O)C(=O)N4[C@@H]3c3cccc(OCCO)c3)cc2)[C@]12C(=O)Nc1ccccc12`, the composite z-score was 1.54 in experiment [1]; 2.36 in [5]; 0.0636 in experiment [7]; 1.34 in experiment [8]; 1.06 in experiment [9]; -0.0103 in experiment [10]. In addition, the z-score in experiment [2] was 0.591 (inactive); in [3], 0.633 (inactive); in [4] it was 2.18 (inactive); in experiment [6] it was -0.471 (inactive).
As to `COc1ccc(C(O)C2C=CC3C(=O)NC(=O)C3N2Nc2ccc(Cl)cc2Cl)c2ccccc12` (stereo not given), the composite z-score in [1] is 1.01; in [5], 2.98; in experiment [7], -0.279; in experiment [8], -0.494; in experiment [9], 1.05; in [10], -0.176. Moreover, the z-score was -10.5 (active) in [2], -2.63 (inactive) in experiment [3], 0.126 (inactive) in experiment [4] and -0.708 (inactive) in experiment [6].
For the compound `C=CCOC(=O)[C@@H]1[C@H]2C(=O)O[C@H](c3ccccc3)[C@H](c3ccccc3)N2[C@H](c2ccc(OCCOC(=O)[C@H]3C[C@H]4C(=O)N5CCC[C@H]5C(=O)N4[C@H]3c3cccc(OCCO)c3)cc2)[C@@]12C(=O)Nc1ccc(I)cc12`, the composite z-score was 1.53 in [1]; 1.6 in [5]; -0.0125 in experiment [7]; 1.52 in experiment [8]; 1.11 in [9]; 0.0238 in [10]. Further, the z-score was 1.3 (inactive) in experiment [2], 2.38 (inactive) in [3], 4.79 (inactive) in experiment [4] and -0.333 (inactive) in experiment [6].
With `[N-]=[N+]=Nc1ccccc1[C@H]1OC(c2ccc(OCCCO)cc2)=N[C@@]1(Cc1ccccc1)C(=O)NCC(O)CO` (stereo not given in full), the composite z-score is 1.02 in [1]; 3.52 in [5]; 0.109 in [7]; 0.0821 in experiment [8]; 0.206 in experiment [9]; -0.0226 in experiment [10]. Besides, the z-score in [2] is -0.858 (inactive); in [3], -1.13 (inactive); in [4], 0.617 (inactive); in [6] it was 0.824 (inactive).
As to `C=CC[C@@]1(C(=O)OC)N=C(c2ccc(OCCCO)cc2)O[C@@H]1c1ccccc1N=[N+]=[N-]`, the composite z-score turned out to be 1.54 in [1]; 3.05 in [5]; 0.346 in [7]; 1.14 in experiment [8]; 1.07 in experiment [9]; 0.118 in experiment [10]. The z-score was -0.777 (inactive) in experiment [2], -0.713 (inactive) in experiment [3], 1.35 (inactive) in [4] and 0.643 (inactive) in [6].
For the compound `COCCn1c(C(=O)N(C)C)cc2c1C[C@H]1CN(C(=O)c3ccccc3)[C@@](Cc3ccc(OC)cc3)(C(=O)OC)[C@@H]21`, the composite z-score in experiment [1] is -0.325; in [5] it was 3.31; in [7], 0.43; in experiment [8], -0.465; in experiment [9] it was 1.1; in [10], 0.0634. The z-score in [2] was 1.15 (inactive); in experiment [3] it was 1.82 (inactive); in experiment [4], 2.03 (inactive); in [6], -0.332 (inactive).
On to `COc1ccc([Si](C)(C)[C@H]2[C@H](CC(=O)N3CCC[C@H]3CO)O[C@@]3(C(=O)N(Cc4ccc(N5CCCCC5=O)cc4)c4ccccc43)[C@@H]2C)cc1`, for which the composite z-score in experiment [1] was 1.54; in experiment [5], 2.51; in [7], -0.18; in experiment [8], 1.41; in experiment [9], 1.06; in experiment [10], -0.0531. In addition, the z-score is -0.398 (inactive) in experiment [2], 0.591 (inactive) in [3], -0.801 (inactive) in [4] and 2.32 (inactive) in [6].
